From PubChem BioAssay (NCATS)
Records with an inconclusive call do not appear. Calls of active or inactive are those of the source. Calls come from the whole dose curve; as a rule, active = well fitted inhibition curve with a large enough effect; inconclusive = small, poorly fitted or top-dose-only effect; inactive = flat fitted curve, though single readings scatter.

Experiments:
[1] = target: Luciferin 4-monooxygenase (Photinus pyralis) (UniProt P08659); experiment: Biochemical firefly luciferase enzyme assay for NPC (AID 624030);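 note: purified P. pyralis luciferase at 10 nM with luciferin and ATP substrate; nearly all actives have a fitted effect of over 70% in size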
Luciferin 4-monooxygenase (Photinus pyralis), sequence (P08659 whole entry, looked up): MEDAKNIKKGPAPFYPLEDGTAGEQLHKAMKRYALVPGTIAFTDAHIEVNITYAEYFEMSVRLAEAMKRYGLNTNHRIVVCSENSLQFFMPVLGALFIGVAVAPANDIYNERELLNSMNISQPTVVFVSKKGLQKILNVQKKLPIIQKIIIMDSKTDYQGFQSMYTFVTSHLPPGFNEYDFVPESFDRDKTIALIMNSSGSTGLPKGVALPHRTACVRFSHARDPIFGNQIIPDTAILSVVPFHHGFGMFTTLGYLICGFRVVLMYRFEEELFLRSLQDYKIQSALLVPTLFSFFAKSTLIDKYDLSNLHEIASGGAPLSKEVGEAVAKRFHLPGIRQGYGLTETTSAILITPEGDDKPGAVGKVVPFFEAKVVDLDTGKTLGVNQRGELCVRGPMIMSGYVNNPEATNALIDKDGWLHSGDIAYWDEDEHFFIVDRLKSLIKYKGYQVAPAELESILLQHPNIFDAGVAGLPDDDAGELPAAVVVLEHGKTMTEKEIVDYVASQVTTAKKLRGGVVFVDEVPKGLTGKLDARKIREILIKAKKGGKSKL
How it was run: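 Counter-screen for direct inhibition of the luciferase enzyme by approved-drug library compounds, run at 10 nM enzyme in 50 mM Tris acetate (final). Luminescence was read within 5 min of enzyme-buffer addition and normalized to PTC124 versus DMSO (0%).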

7G8 = experiment: qHTS profiling for inhibitors of Plasmodium falciparum proliferation (AID 504749); note: nearly all actives have a fitted effect of over 60% in size; note: potency is the fitted concentration of half-maximal effect; conditions: P. falciparum in erythrocytes, SYBR Green DNA, 72 h; series mostly up to 28.7 µM
How it was run: (§1)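 Fluorescence of SYBR Green-bound parasite DNA, read at 485/535 nm, served as the growth measure. Infected erythrocytes were cultured with compound 72 h; artemisinin (0.29 uM) and DMSO wells defined the normalization range.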

ATS95 = experiment: as above; conditions: P. falciparum in erythrocytes, SYBR Green DNA, 72 h; series mostly up to 28.7 µM
How it was run: as §1

C2A = experiment: as above; conditions: P. falciparum in erythrocytes, SYBR Green DNA, 72 h; series mostly up to 28.7 µM
How it was run: as §1

CP192 = experiment: as above; conditions: P. falciparum in erythrocytes, SYBR Green DNA, 72 h; series mostly up to 28.7 µM
How it was run: as §1

CP203 = experiment: as above; conditions: P. falciparum in erythrocytes, SYBR Green DNA, 72 h; series mostly up to 28.7 µM
How it was run: as §1

CP211 = experiment: as above; conditions: P. falciparum in erythrocytes, SYBR Green DNA, 72 h; series mostly up to 28.7 µM
How it was run: as §1

CP247 = experiment: as above; conditions: P. falciparum in erythrocytes, SYBR Green DNA, 72 h; series mostly up to 28.7 µM
How it was run: as §1

CP262 = experiment: as above; conditions: P. falciparum in erythrocytes, SYBR Green DNA, 72 h; series mostly up to 28.7 µM
How it was run: as §1

CP268 = experiment: as above; conditions: P. falciparum in erythrocytes, SYBR Green DNA, 72 h; series mostly up to 28.7 µM
How it was run: as §1

CP269 = experiment: as above; conditions: P. falciparum in erythrocytes, SYBR Green DNA, 72 h; series mostly up to 28.7 µM
How it was run: as §1

CP305 = experiment: as above; conditions: P. falciparum in erythrocytes, SYBR Green DNA, 72 h; series mostly up to 28.7 µM
How it was run: as §1

ECU = experiment: as above; conditions: P. falciparum in erythrocytes, SYBR Green DNA, 72 h; series mostly up to 28.7 µM
How it was run: as §1

GB4 = experiment: as above; conditions: P. falciparum in erythrocytes, SYBR Green DNA, 72 h; series mostly up to 28.7 µM
How it was run: as §1

HB3 = experiment: as above; conditions: P. falciparum in erythrocytes, SYBR Green DNA, 72 h; series mostly up to 28.7 µM
How it was run: as §1

PAD = experiment: as above; conditions: P. falciparum in erythrocytes, SYBR Green DNA, 72 h; series mostly up to 28.7 µM
How it was run: as §1

SC27B = experiment: as above; conditions: P. falciparum in erythrocytes, SYBR Green DNA, 72 h; series mostly up to 28.7 µM
How it was run: as §1

TAB113 = experiment: as above; conditions: P. falciparum in erythrocytes, SYBR Green DNA, 72 h; series mostly up to 28.7 µM
How it was run: as §1

TAB165 = experiment: as above; conditions: P. falciparum in erythrocytes, SYBR Green DNA, 72 h; series mostly up to 28.7 µM
How it was run: as §1

CP291 = experiment: as above; conditions: P. falciparum in erythrocytes, SYBR Green DNA, 72 h; series mostly up to 28.7 µM
How it was run: as §1

Measured: Potency

OCC(CO)NC1C[C@](O)(CO)[C@@H](O)[C@H](O)[C@H]1O (stereo partly drawn)
not listed: CP291
inactive: all other assays above

CN1[C@@H]2CC[C@@H]1CC(OC(=O)[C@H](CO)c1ccccc1)C2 (stereo partly drawn)
not listed: TAB113
inactive: all other assays above

C[C@]12C=CC(=O)N[C@@H]1CC[C@@H]1C2CC[C@]2(C)C(C(=O)Nc3cc(C(F)(F)F)ccc3C(F)(F)F)CC[C@@H]12 (stereo partly drawn)
active: 7G8 2 µM
not listed: ATS95 | CP268 | CP305 | GB4 | HB3 | TAB165 | CP291
inactive: all other assays above

C=C(CC[C@@H](C)[C@H]1CCC2[C@]1(C)CC[C@]13C[C@@]14CCC(OC(=O)/C=C/c1ccc(O)c(OC)c1)C(C)(C)[C@@H]4CC[C@@]23C)C(C)C (stereo partly drawn)
not listed: 7G8
inactive: all other assays above

Nc1nc(/C(=C/CC(=O)O)C(=O)NC2C(=O)N3C(C(=O)O)=CCSC23)cs1 (stereo not drawn)
not listed: CP203 | HB3
inactive: all other assays above

CCC(C(=O)C(C)C(O)C(C)CCc1ccc(C)c(O)c1C(=O)O)C1OC(CC)(C2CC[C@@](O)(CC)C(C)O2)CC1C (stereo partly drawn)
inactive: [1]
active: 7G8 0.501 µM | ATS95 0.891 µM | C2A 0.794 µM | CP203 0.849 µM | CP211 0.536 µM | CP247 0.794 µM | CP262 953 nM | CP268 0.849 µM | CP269 0.757 µM | CP291 0.478 µM | CP305 0.675 µM | ECU 0.708 µM | GB4 0.757 µM | HB3 0.631 µM | PAD 1.26 µM | SC27B 0.447 µM | TAB113 0.891 µM | TAB165 0.355 µM

C[N+]12CCCC[C@@H]1CCC(=C(c1cccs1)c1cccs1)C2 (stereo partly drawn)
active: 7G8 7.94 µM | CP192 10.7 µM | CP203 16.9 µM | CP211 13.5 µM | CP247 10 µM | CP268 15.1 µM | CP269 13.5 µM | CP291 15.1 µM | CP305 10.7 µM | ECU 1 µM | GB4 7.57 µM | PAD 11.2 µM | TAB113 11.2 µM | TAB165 12.6 µM
inactive: [1] | CP262

C/C(=C(/CCO)SS/C(CCO)=C(\C)N(C=O)Cc1cnc(C)nc1N)N(C=O)Cc1cnc(C)nc1N
not listed: CP247
inactive: all other assays above

COc1ccc(S(=O)(=O)N2c3ccc(Cl)cc3[C@](O)(c3ccccc3Cl)[C@@H]2C(=O)N2CCC[C@H]2C(N)=O)cc1OC
active: 7G8 11.2 µM
not listed: ECU | PAD | SC27B | TAB165
inactive: all other assays above

C=C[C@@]1(C)C[C@H](OC(=O)CSC(C)(C)CNC(=O)[C@@H](N)C(C)C)[C@@]2(C)C(C)CC[C@@]3(CCC(=O)[C@@H]32)[C@H](C)[C@H]1O (stereo partly drawn)
inactive: [1]
active: 7G8 2.51 µM | ATS95 5.01 µM | C2A 5.01 µM | CP192 3.38 µM | CP203 1.07 µM | CP211 0.675 µM | CP247 4.47 µM | CP262 239 nM | CP268 3.01 µM | CP269 1.07 µM | CP291 1.69 µM | CP305 0.379 µM | ECU 4.47 µM | GB4 3.79 µM | PAD 4.47 µM | SC27B 5.62 µM | TAB113 5.62 µM | TAB165 4.47 µM

Clc1ccc(CS[C@@H](Cn2ccnc2)c2ccc(Cl)cc2Cl)cc1
inactive: [1]
active: 7G8 0.562 µM | ATS95 3.55 µM | CP203 4.55 µM | CP269 6.42 µM | CP291 5.73 µM | ECU 1.78 µM | GB4 3.61 µM | HB3 3.98 µM | PAD 3.16 µM | SC27B 2.82 µM | TAB165 0.708 µM

O=C(O)C(O)c1ccccc1 (stereo not drawn)
inactive: all assays above

C[C@]12CC[C@@H]3c4ccc(O)cc4C[C@@H](CCCCCCCCCS(=O)CCCC(F)(F)C(F)(F)F)C3[C@@H]1CC[C@@H]2O (stereo partly drawn)
active: 7G8 1.78 µM | ATS95 8.91 µM | C2A 10 µM | CP291 12 µM | CP305 10.7 µM | ECU 3.55 µM | GB4 9.53 µM | HB3 5.01 µM | PAD 3.98 µM | SC27B 2.82 µM | TAB113 4.47 µM | TAB165 2.24 µM
inactive: [1] | CP262

CCC(=O)O[C@]1(C(=O)CCl)[C@@H](C)CC2C3C[C@H](F)C4=CC(=O)C=CC4(C)[C@@]3(F)C(O)CC21C (stereo partly drawn)
inactive: [1]
active: 7G8 1.58 µM | ATS95 6.31 µM | C2A 12.6 µM | CP211 9.53 µM | CP247 12.6 µM | CP262 9530 nM | CP268 12 µM | CP269 12 µM | CP291 13.5 µM | CP305 12 µM | ECU 3.55 µM | GB4 7.57 µM | HB3 12.6 µM | PAD 3.98 µM | SC27B 7.94 µM | TAB113 8.91 µM | TAB165 10 µM

Nc1ncn(C2C[C@H](O)[C@@H](CO)O2)c(=O)n1 (stereo partly drawn)
inactive: all assays above

Cc1cc2nc3c(=O)[nH]c(=O)nc-3n(CC(O)C(O)C(O)COP(=O)(O)O)c2cc1C (stereo not drawn)
not listed: CP247
inactive: all other assays above

Cn1cc(C(=O)[C@@H]2CCc3[nH]cnc3C2)c2ccccc21
not listed: 7G8
inactive: all other assays above

C[C@@H]1CC2C3CCC4=CC(=O)C=C[C@]4(C)[C@@]3(F)[C@@H](O)C[C@]2(C)[C@@]1(O)C(=O)COC(=O)c1cccc(S(=O)(=O)O)c1 (stereo partly drawn)
not listed: 7G8
inactive: all other assays above
